This is an account of results in PubChem BioAssay (EPA / NIEHS).

The source made the active and inactive calls. The calls were made as follows: active = hit-call score of the fitted dose curve at least 0.9, where 1 is the maximum; inactive = score below 0.9.

Holding throughout (conditions): mRNA level, 48 h; actives raise or lower the signal
Read-out in assay [1]: Cytochrome P450 4A22 (Homo sapiens) (UniProt Q5TCH4)
Kind of assay: LTEA_HepaRG_CYP4A22: Life Technologies and Expression Analysis (LTEA) Assay for Cytochrome P450 4A22 (CYP4A22) using HepaRG (AID 2283495). In outline: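 Concentration-response (8 points, max 100 uM, 0.5% DMSO) in human HepaRG liver cells after 48 h exposure. CYP4A22 mRNA by TaqMan qRT-PCR with housekeeping-gene normalization.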

Read-out in assay [2]: Cytochrome P450 7A1 (Homo sapiens) (UniProt P22680)
The assay is described as follows: LTEA_HepaRG_CYP7A1: Life Technologies and Expression Analysis (LTEA) Assay for Cytochrome P450 7A1 (CYP7A1) using HepaRG (AID 2283496). The procedure, abridged: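 Using 0.5% DMSO as vehicle and baseline, chemicals were tested in duplicate over an 8-point range from 100 uM on HepaRG cells for 48 h; qRT-PCR signals were normalised to ACTB, GAPDH and POLR2A.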

Read-out in assay [3]: Glutathione S-Transferase (GSTA2), GSTA2 (gene 2939)
Kind of assay: LTEA_HepaRG_GSTA2: Life Technologies and Expression Analysis (LTEA) Assay for Glutathione S-Transferase (GSTA2) using HepaRG (AID 2283497). The procedure, abridged: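 GSTA2 transcript levels came from Fluidigm TaqMan qRT-PCR normalized to three housekeeping genes, fitted in both directions against DMSO. HepaRG cultures received chemicals for 48 h in serum-free induction medium (0.5% DMSO), 8 half-log concentrations up to 100 uM, duplicate.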

Read-out in assay [4]: Glutamate-cysteine ligase catalytic (GCLC), GCLC (gene 2729)
Kind of assay: LTEA_HepaRG_GCLC: Life Technologies and Expression Analysis (LTEA) Assay for Glutamate-cysteine ligase catalytic (GCLC) using HepaRG (AID 2283498). In outline:
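Expression by TaqMan qRT-PCR, normalized to three housekeeping genes (ACTB, GAPDH, POLR2A), with up- or down-regulation fitted against DMSO. HepaRG cells dosed in duplicate for 48 h with 8 half-log concentrations up to 100 uM, vehicle 0.5% DMSO.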

Read-out in assay [5]: growth arrest and DNA damage 45 (GADD45G), GADD45G (gene 10912)
The assay is described as follows: LTEA_HepaRG_GADD45G: Life Technologies and Expression Analysis (LTEA) Assay for growth arrest and DNA damage 45 (GADD45G) using HepaRG (AID 2283499). In outline: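 Concentration-response in HepaRG: 48 h dosing, 0.5% DMSO, highest level 100 uM. GADD45G expression by qRT-PCR, normalised to endogenous controls; bidirectional fit to DMSO.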

Read-out in assay [6]: Glutamate-cysteine ligase regulatory (GCLM), GCLM (gene 2730)
Kind of assay: LTEA_HepaRG_GCLM: Life Technologies and Expression Analysis (LTEA) Assay for Glutamate-cysteine ligase regulatory (GCLM) using HepaRG (AID 2283500). The procedure, abridged: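 In this multiplexed HepaRG gene-expression assay, GCLM mRNA change after 48 h treatment (8 concentrations, max 100 uM) was scored against DMSO by bidirectional curve fitting.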

Read-out in assay [7]: Glutathione S-transferase M3 (GSTM3), GSTM3 (gene 2947)
Kind of assay: LTEA_HepaRG_GSTM3: Life Technologies and Expression Analysis (LTEA) Assay for Glutathione S-transferase M3 (GSTM3) using HepaRG (AID 2283501). In outline:
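Expression of GSTM3 is determined by qRT-PCR in human liver HepaRG cells treated 48 h with an 8-point half-log range from 100 uM in 0.5% DMSO.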

Read-out in assay [8]: Heat shock 70 kDa protein 1 (HSPA1A), gene 3303
Kind of assay: LTEA_HepaRG_HSPA1A: Life Technologies and Expression Analysis (LTEA) Assay for Heat shock 70 kDa protein 1 (HSPA1A) using HepaRG (AID 2283502). In outline: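 An oxidative-stress marker readout: HepaRG cells treated 48 h in duplicate with an eight-point series (highest 100 uM) had HSPA1A mRNA quantified by TaqMan qRT-PCR. Activity was fitted in both directions using 0.5% DMSO as baseline.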

Read-out in assay [9]: Hypoxia-inducible factor 1-alpha (Homo sapiens) (UniProt Q16665)
The assay is described as follows: LTEA_HepaRG_HIF1A: Life Technologies and Expression Analysis (LTEA) Assay for Hypoxia-inducible factor 1 (HIF1A) Trancription factor using HepaRG (AID 2283503).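 Also: HIF1A transcript by TaqMan qRT-PCR normalized to ACTB GAPDH and POLR2A.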 The procedure, abridged: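 Gain- or loss-of-signal HIF1A mRNA changes are fitted against a DMSO baseline. HepaRG cultures receive eight concentrations, highest 100 uM, for 48 h in serum-free induction medium with 0.5% DMSO.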

Read-out in assay [10]: 3-Hydroxy-3-Methylglutaryl-CoA Synthase 2 (HMGCS2), HMGCS2 (gene 3158)
The assay is described as follows: LTEA_HepaRG_HMGCS2: Life Technologies and Expression Analysis (LTEA) Assay for 3-Hydroxy-3-Methylglutaryl-CoA Synthase 2 (HMGCS2) using HepaRG (AID 2283504). In outline: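 This steatosis marker was read as HMGCS2 mRNA change in HepaRG cells treated 48 h with up to 100 uM chemical. Normalisation used housekeeping genes; activity in either direction was fitted relative to 0.5% DMSO vehicle.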

Read-out in assay [11]: HGF (gene 3082)
The assay is described as follows: LTEA_HepaRG_HGF: Life Technologies and Expression Analysis (LTEA) Assay for Hepatocyte Growth Facto (HGF) using HepaRG (AID 2283505). The procedure, abridged: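 Using HepaRG monolayers kept in 0.5% DMSO, chemicals were tested in duplicate over eight half-log concentrations from 100 uM for 48 h. Endpoint: HGF mRNA change relative to DMSO, normalized to ACTB/GAPDH/POLR2A.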

Read-out in assay [12]: Insulin Like Growth Factor 1 (IGF1), IGF1 (gene 3479)
The assay is described as follows: LTEA_HepaRG_IGF1: Life Technologies and Expression Analysis (LTEA) Assay for Insulin Like Growth Factor 1 (IGF1) using HepaRG (AID 2283506). The procedure, abridged:
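Endpoint: IGF1 mRNA change by qRT-PCR, housekeeping-normalized, fitted bidirectionally relative to 0.5% DMSO vehicle. Human HepaRG cells were treated 48 h in serum-free induction medium, eight half-log concentrations topping at 100 uM.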

Read-out in assay [13]: Intercellular Adhesion Molecule 1 (ICAM1), ICAM1 (gene 3383)
Kind of assay: LTEA_HepaRG_ICAM1: Life Technologies and Expression Analysis (LTEA) Assay for Intercellular Adhesion Molecule 1 (ICAM1) using HepaRG (AID 2283507). The procedure, abridged: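 Using the human liver line HepaRG, compounds are tested in duplicate over 48 h at concentrations up to 100 uM. Expression is determined by TaqMan qRT-PCR, normalized to endogenous controls, and analysed relative to 0.5% DMSO vehicle.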

Read-out in assay [14]: Insulin-like growth factor-binding protein 1 (IGFBP1), IGFBP1 (gene 3484)
Kind of assay: LTEA_HepaRG_IGFBP1: Life Technologies and Expression Analysis (LTEA) Assay for Insulin-like growth factor-binding protein 1 (IGFBP1) using HepaRG (AID 2283508). The procedure, abridged:
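HepaRG, 48 h, 8 conc. (max 100 uM, half-log), duplicates, 0.5% DMSO. Readout: TaqMan qRT-PCR, ACTB/GAPDH/POLR2A normalisation. Fit: bidirectional vs DMSO.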

Read-out in assay [15]: Interleukin 6 Receptor (IL6R), IL6R (gene 3570)
The assay is described as follows: LTEA_HepaRG_IL6R: Life Technologies and Expression Analysis (LTEA) Assay for Interleukin 6 Receptor (IL6R) using HepaRG (AID 2283510).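 As to AC50: differentiated human HepaRG liver cells in serum-free induction medium.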 The procedure, abridged: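 In this HepaRG screen, test chemicals act on cells for 48 h at up to 100 uM (eight half-log points, duplicate wells). IL6R expression is quantified by qRT-PCR after normalization to ACTB, GAPDH and POLR2A, with DMSO as baseline.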

Read-out in assay [16]: Keratin 19 (KRT19), KRT19 (gene 3880)
The assay is described as follows: LTEA_HepaRG_KRT19: Life Technologies and Expression Analysis (LTEA) Assay for Keratin 19 (KRT19) using HepaRG (AID 2283512). In outline:
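Readout is qRT-PCR of KRT19 mRNA, normalized to ACTB, GAPDH and POLR2A, from HepaRG cells treated 48 h with eight-point half-log dilutions topping at 100 uM. Activity in either direction is scored relative to 0.5% DMSO vehicle.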

Read-out in assay [17]: JUN Transcription Factor, JUN (gene 3725)
The assay is described as follows: LTEA_HepaRG_JUN: Life Technologies and Expression Analysis (LTEA) Assay for JUN Transcription Factor using HepaRG (AID 2283513). The procedure, abridged: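 Gene-expression endpoint: JUN mRNA (qRT-PCR, normalized to three reference genes) in HepaRG cultures treated 48 h with chemicals, duplicate wells, 100 uM maximum with half-log dilutions; bidirectional fitting relative to 0.5% DMSO.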

Read-out in assay [18]: Lipase C (LIPC), LIPC (gene 3990)
The assay is described as follows: LTEA_HepaRG_LIPC: Life Technologies and Expression Analysis (LTEA) Assay for Lipase C (LIPC) using HepaRG (AID 2283514). In outline:
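LIPC expression was quantified by qRT-PCR against three housekeeping genes (ACTB, GAPDH, POLR2A). Differentiated human HepaRG cells received eight half-log doses (top 100 uM, 0.5% DMSO) in duplicate for 48 h; fitting bidirectional relative to DMSO.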

Read-out in assay [19]: Interleukin 6 (IL6), IL6 (gene 3569)
Kind of assay: LTEA_HepaRG_IL6: Life Technologies and Expression Analysis (LTEA) Assay for Interleukin 6 (IL6) using HepaRG (AID 2283509). In outline: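 Transcript levels, normalized to three housekeeping genes, were quantified by qRT-PCR after 48 h chemical treatment of HepaRG cells. Eight-point half-log series from 100 uM in 0.5% DMSO, duplicates. Fitted both directions against DMSO baseline.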

Read-out in assay [20]: Potassium channel subfamily K member 1 (KCNK1), KCNK1 (gene 3775)
The assay is described as follows: LTEA_HepaRG_KCNK1: Life Technologies and Expression Analysis (LTEA) Assay for Potassium channel subfamily K member 1 (KCNK1) using HepaRG (AID 2283511). In outline:
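KCNK1 transcript measured by TaqMan qRT-PCR against three housekeeping genes, after HepaRG cells were treated 48 h with eight half-log concentrations (top 100 uM, 0.5% DMSO). Curves fitted bidirectionally relative to vehicle.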

Chain of Hypoxia-inducible factor 1-alpha (Homo sapiens) (Q16665 whole entry, looked up): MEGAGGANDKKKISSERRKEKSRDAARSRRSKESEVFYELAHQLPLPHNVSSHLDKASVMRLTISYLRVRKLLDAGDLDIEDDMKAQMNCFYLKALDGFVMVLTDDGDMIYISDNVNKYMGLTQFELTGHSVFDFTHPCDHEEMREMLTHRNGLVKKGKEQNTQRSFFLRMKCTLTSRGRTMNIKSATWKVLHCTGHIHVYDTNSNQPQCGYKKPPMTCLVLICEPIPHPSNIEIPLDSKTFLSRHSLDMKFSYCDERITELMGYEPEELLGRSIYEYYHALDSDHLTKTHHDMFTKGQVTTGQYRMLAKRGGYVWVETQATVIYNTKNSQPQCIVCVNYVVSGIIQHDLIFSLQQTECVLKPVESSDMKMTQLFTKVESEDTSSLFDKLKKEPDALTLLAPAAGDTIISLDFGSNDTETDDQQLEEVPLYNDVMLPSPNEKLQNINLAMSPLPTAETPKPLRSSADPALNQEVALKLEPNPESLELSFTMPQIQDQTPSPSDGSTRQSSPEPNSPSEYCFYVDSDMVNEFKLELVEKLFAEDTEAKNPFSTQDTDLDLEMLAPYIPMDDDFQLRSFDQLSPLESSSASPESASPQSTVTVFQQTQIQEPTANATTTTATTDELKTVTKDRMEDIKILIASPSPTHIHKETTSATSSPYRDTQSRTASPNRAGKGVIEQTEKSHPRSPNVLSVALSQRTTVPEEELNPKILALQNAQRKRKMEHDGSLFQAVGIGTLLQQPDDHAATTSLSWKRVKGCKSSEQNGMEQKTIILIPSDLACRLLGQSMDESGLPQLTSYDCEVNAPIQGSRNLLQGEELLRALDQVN

What is called AC50 is the midpoint of the concentration-response curve, whichever way the signal moves. For `COc1ccc2cc(S(=O)(=O)N[C@H](CC(=O)N[C@H](Cc3ccc(CN4[C@H](C)CCC[C@@H]4C)cc3)C(=O)N(C)C(C)C)c3ccc4c(c3)OCO4)ccc2c1`, the AC50 was 2.63 µM (active) in assay [1]; 81.6 µM (active) in [3]; 56.4 µM (active) in assay [4]; 78 µM (active) in [6]; 22.5 µM (active) in assay [7]; 82.6 µM (active) in assay [8]. Also, the half-maximal activity concentration (AC50) in assay [9] is 75.5 µM (active); in [11], 19.9 µM (active); in assay [12], 21.2 µM (active); in [13], 12 µM (active); in assay [14] it was 13 µM (active); in assay [15], 82.5 µM (active). Besides, the AC50 in [16] is 12 µM (active); in assay [17], 57.8 µM (active). Also, the molecule was called inactive in [2], in [5], in assay [10] and in [18].

Consider `CCCCCCCCOC(=O)c1cc(O)c(O)c(O)c1`, for which the outcome in assay [1], in assay [2], in assay [3], in assay [4], in assay [5] and in assay [6] was inactive. For the same molecule, the call in assay [7], in [8], in assay [9], in assay [10], in [11] and in assay [12] was inactive. Further, the molecule was classed as inactive in assay [13], in [14], in assay [15], in assay [17] and in assay [18]. The AC50 is 50 µM (active) in assay [19] and 27.1 µM (active) in [16].

As for `O=C(O)c1ccccc1C(=O)OCc1ccccc1`, the AC50 in assay [1] was 23.4 µM (active); in assay [5], 5.56 µM (active). Also, the molecule was called inactive in assay [2], in assay [3], in assay [4], in [6], in assay [8] and in assay [9]. The molecule was classed as inactive in assay [10], in [11], in [12], in [13], in assay [14] and in assay [15]. For the same molecule, the molecule was classed as inactive in [16], in assay [17] and in assay [18].

As for `CO[C@H]1/C=C/O[C@@]2(C)Oc3c(C)c(O)c4c(O)c(c(/C=N/N5CCN(C)CC5)c(O)c4c3C2=O)NC(=O)/C(C)=C\C=C\[C@H](C)[C@H](O)[C@@H](C)[C@@H](O)[C@@H](C)[C@H](OC(C)=O)[C@@H]1C`, the molecule was classed as inactive in [1], in [4], in [5], in assay [6], in [8] and in assay [10]. The outcome in assay [13], in assay [14], in assay [19], in [15], in [20] and in [16] was inactive. The result in assay [17] and in [18] was inactive. The AC50 is 1.62 µM (active) in assay [2], 0.379 µM (active) in assay [3] and 4.12 µM (active) in assay [12].
